Screening results as filed in PubChem.
BH1578 lux ind – induces V. cholerae light production without autoinducers | V. cholerae BH1578 lux reporter, luminescence, 6 h | activation, % at 18.7 µM | hit rate 0.16% among 350,000 | AID 588436; in the data active means activation mostly above about 9.7%, no sharp cut-off; inconclusive means no clear call, values can overlap the other calls; inactive means mostly below about 3.7%
CCHF vOTU inh-1 – blocks the CCHF virus ovarian tumor domain protease; CCHFV vOTU protease, Pep-AMC fluorescence; inhibition, % at 11.5 µM; hit rate 0.55% among 370,000; further: 0% = vehicle wells with enzyme and 100% = no enzyme wells
PfHsp40 yeast – restores yeast growth despite PfHsp40 toxicity | S. cerevisiae expressing PfHsp40, growth rescue, ATP luminescence | growth rescue, % at 12.5 µM | hit rate 0.68% among 340,000; in the data active means growth rescue above about 28%, passing the limit was not always enough; inconclusive means no clear call, values can overlap the other calls;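 further: yeast W303a lacking pdr1 and pdr3 grown in galactose medium; growth measured after three days at 30 °C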
Sa RN4220 lethal – kills Staphylococcus aureus RN4220 | AID 1259311 | inhibition, % (no concentration beside the values) | hit rate 0.33% among 330,000 | S. aureus RN4220 growth, OD600, 16 h; in the data active means inhibition above about 85%;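 further: plate controls were untreated cells for no effect and reference antibiotic for full effect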
ugtP null kill – growth inhibition of S. aureus ugtP deletion strain. growth inhibition, % (concentration not given with the values). S. aureus RN4220 ugtP deletion, OD600 growth, 16 h. hit rate 0.54% among 330,000. AID 1259309; in the data active means growth inhibition above about 68%;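 further: plate controls were untreated wells for no effect and antibiotic for full effect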
Mtb hypoxia inh – reduces hypoxia-regulated biosensor signal in M. tuberculosis | M. tuberculosis hypoxia-regulated fluorescent reporter, fluorescence | fluorescence inhibition, % (concentration not given with the values) | hit rate 0.1% among 300,000 | AID 1159583; in the data active means fluorescence inhibition mostly above about 23%, no sharp cut-off; inactive means mostly below about 17%
CCHF vOTU inh-2 – CCHFV vOTU protease inhibition, confirmation; hit rate 17% among 1,900; Recombinant CCHFV vOTU, Pep-AMC fluorescence; inhibition, % at 11.5 µM; shares compounds with CCHF vOTU inh-1; AID 686976
* = called active by the depositor; i = inactive; ? = inconclusive; . = no result shown. This is a sample that favours compounds with a hit; in the whole collection about 1.7% have one here. Unless noted, no stated cut-off is given here; in the data, active means inhibition above about 30%; inactive means the rest.

SMILES	BH1578 lux ind	CCHF vOTU inh-1	PfHsp40 yeast	Sa RN4220 lethal	ugtP null kill	Mtb hypoxia inh	CCHF vOTU inh-2
COc1ccc(C(=O)Nc2ccc(C)cc2C(=O)c2ccccc2)cc1	0	-5	4	-1	19	14	.
Cc1ccc(S(=O)(=O)N2C(c3cccc(C)c3)CC=C(C(=O)O)C2c2ccc(Cl)cc2)cc1 (stereo not given)	.	.	.	26	43	2	.
CC(=NNS(C)(=O)=O)c1ccccc1	.	.	.	6	-2	11	.
CCN(CC)S(=O)(=O)c1cccc(NC(=O)C(=O)c2c(-c3ccccc3)cc3ccccn23)c1	0	2	2	11	-12	-13	.
CCOC(=O)C1(C)C=C(Nc2ccc(O)cc2)C(=O)N1c1ccc(O)cc1 (stereo not given)	0	91*	-1	2	-3	-8	-15
O=C1OC(c2cccs2)=N/C1=C\c1ccc(-c2ccccc2Cl)o1	-4	32*	4	5	5	-7	0
Cc1cc(C(=O)OCC(=O)Nc2ccc(F)c(F)c2F)c(C)o1	-1	-9	0	3	-4	7	.
CCN(CC)c1ccc(C=NNC(=O)c2c(-c3ccccc3)noc2C)cc1	.	.	.	3	4	5	.
Cc1ccc(S(=O)(=O)N2[C@@H](c3ccc(Cl)cc3)C(C(=O)O)=CC[C@H]2c2ccc(Cl)c(Cl)c2)cc1	-1	33*	304*	.	.	.	13
CCc1nnc(N/N=C/c2c(F)cccc2Cl)n1N	i	87*	-3	.	.	.	-12
NC(=S)NN=Cc1c(O)c(Br)cc2oc3c(c12)CCCC3	.	.	.	27	-15	2	.
NC(=NOC(=O)c1ccc([N+](=O)[O-])cc1)c1ccc(Br)cc1	.	.	.	-4	-2	-11	.
Clc1ccc(-c2nnnn2-c2ccc(Cl)cc2)cc1	0	-5	0	3	-4	7	.
O=c1c2cc(Cl)ccc2nc(-c2ccc(Cl)c(Cl)c2)n1O	0	-9	-2	.	.	.	.
COc1ccccc1-c1ccc(SCc2ccc(F)cc2)nn1	2	12	6	18	1	-4	.
COC(=O)C1=C(c2ccc3ccccc3c2)CC2CCC1N2C(=O)NCc1ccc(C(F)(F)F)cc1 (stereo not given)	.	.	.	-14	17	8	.
CCCNC(=O)c1cc2ccccc2c(=O)o1	i	7	0	6	6	11	.
Cc1nnc(N/N=C/c2ccc(-c3ccccc3F)o2)n1N	-1	79*	0	.	.	.	5
COC(=O)c1ccc(CN(C(=O)N2CCN(C)CC2)S(=O)(=O)c2ccc(C)cc2)cc1	-1	45*	-1	2	5	7	-19
COC1=CC(=O)c2nc(Cl)ccc2C1=O	.	113*	.	.	.	.	100*
CCCCCC(C)NC(=O)CN1C(=O)NC(C)(c2ccc3ccccc3c2)C1=O (stereo not given)	i	32*	4	5	-1	8	4
Cc1c2ccncc2cc2c1[nH]c1ccccc12	-6	0	7	14	22	10	.
COc1ccc2sc(-c3ccc(N(C)C)cc3)c(C#CCCO)c2c1	-1	-148	?	0	0	10	.
COc1ccc(-c2coc3cc(OC)cc(O)c3c2=O)cc1	0	11	1	.	.	.	.
Cc1ccc(S(=O)(=O)N2C(c3ccc(Cl)c(Cl)c3)CC=C(C(=O)O)C2c2ccc(Cl)cc2)cc1 (stereo not given)	.	35*	.	80	90*	12	16
SMILES	BH1578 lux ind	CCHF vOTU inh-1	PfHsp40 yeast	Sa RN4220 lethal	ugtP null kill	Mtb hypoxia inh	CCHF vOTU inh-2
CCOCCCNS(=O)(=O)c1ccccc1	0	1	-1	3	4	0	.
CC1CN(C(C)CO)C(=O)c2cccc(NS(=O)(=O)c3ccccc3)c2OC1CN(C)C(=O)Nc1ccc2c(c1)OCO2 (stereo not given)	.	.	.	8	0	12	.
CC(C)CCn1c(COc2ccccc2)n[nH]c1=S	-1	-4	1	6	2	14	.
Cc1ccc(C=Nc2ccc(N(C)C)cc2)o1	4	33*	0	-1	-7	12	-4
CCOC(=O)/C(C#N)=C1/C=CN(Cc2ccccc2)C=N1	-1	30*	-2	3	-2	-1	-1
CN(C)c1ccc(C=c2c3cc([N+](=O)[O-])ccc3n3c2cc(-c2ccccc2)[n+]3C)cc1	.	40*	5	.	.	.	11
COc1cc(C(c2c(C(=O)O)[nH]c3ccccc23)c2c(C(=O)O)[nH]c3ccccc23)ccc1OCc1ccccc1	i	39*	3	28	3	-1	22
COc1cccc(C=Cc2ccc3ccccc3n2)c1OC(C)=O	.	.	.	-2	12	14	.
O=C(O)CSc1nnc(-c2ccccc2O)n1Cc1ccccc1	-5	14	0	4	1	5	.
O=C(CSc1nccc2ccccc12)N1CCN(c2ccccn2)CC1	0	65*	3	4	8	-7	-10
Cc1ccc(Nc2cc(-n3cccn3)ncn2)c(C)c1	0	64*	0	2	4	-3	-2
CC(NC(=O)C(C)N1c2cccc3cccc(c23)S1(=O)=O)c1ccccc1 (stereo not given)	0	32*	-1	4	-5	14	-18
CN(C)c1ccc(C=c2c3ccccc3n3c2cc(-c2ccc(Cl)cc2)[n+]3C)cc1	i	47*	219*	.	.	.	10
Fc1ccc2[nH]c3c(N4CCc5ccccc5C4)ncnc3c2c1	-1	14	.	-2	-23	.	.
COC1C(OC(=O)c2ccc(C)[nH]2)C(O)C(Oc2ccc3c(O)c(NC(=O)c4ccc(O)c(CC=C(C)C)c4)c(=O)oc3c2Cl)OC1(C)C (stereo not given)	0	38*	3	94*	100*	.	16
CCCC(=C1c2ccccc2C(=O)N1c1ccccc1)c1ccc2[nH]ccc2c1	.	.	.	-4	28	1	.
COC(=O)Cc1ccc(N(Cc2ccccc2F)S(=O)(=O)c2ccc(Cl)cc2)cc1	i	32*	-2	4	18	-5	2
Cn1cnc(S(=O)(=O)Nc2ccccc2N2CCOCC2)c1	0	-6	.	3	8	16	.
Cn1c(=NN=Cc2ccc(N3CCOCC3)cc2)sc2ccccc21	.	.	.	8	1	0	.
COc1ccc(C2C(=C(O)c3ccccc3)C(=O)C(=O)N2c2ncccn2)cc1OC (stereo not given)	.	.	.	5	9	2	.
